This is a sample that favours compounds with a hit; in the whole collection about 19% have one here.
TDP1 cell CPT: DT40-hTDP1 cell growth loss with CPT; chicken DT40 Tdp1-/-;hTDP1 cells + 20 nM CPT, ATP luminescence, 48 h; Potency, µM (doses to about 46.2 µM), without a hit: top-dose activity change, negative = growth inhibition, usual class: inhibitors; 420,000 tested, 12% active; AID 686979; also: potency is read from the fitted curve at half-maximal effect; nearly all actives have a fitted effect of over 55% in size
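Chicken DT40 Tdp1-/- cells complemented with human TDP1, 400 cells/well, exposed to compounds plus 20 nM camptothecin for at least 48 h at 37 C; viability read as ATP content by CellTiter-Glo luminescence.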
DT40 TDP1 no CPT: qHTS for Inhibitors of human tyrosyl-DNA phosphodiesterase 1 (TDP1): qHTS in cells in absence of CPT; 420,000 tested, 15% active; DT40 Tdp1-/- hTDP1 cells, no CPT, ATP luminescence, 48 h; AID 686978, 2013; Potency, µM (titrated, usually from 46.2 µM), inactives show top-dose activity change, negative = growth inhibition, hits mostly inhibitors; also: potency is read from the fitted curve at half-maximal effect; nearly all actives have a fitted effect of over 55% in size
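Growth kinetics read by CellTiter-Glo luminescence after ≥48 hr at 37 °C. Cells: DT40 Tdp1-/- stably carrying human TDP1, 400 per well, compound exposure in the absence of CPT (DMSO vehicle).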
IL-1B inflam inh: blocks inflammasome-driven IL-1 beta release | THP-1 LPS/ATP IL-1B secretion, AlphaLISA, 16 h; active compounds read low | activity change, % at 57.5 µM | 360,000 tested, 4.7% active | AID 743279; in the data active = activity change below about -50%; inconclusive = mostly about -30% to -49%
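THP-1 cells pretreated 1 hr with compounds (up to 57.5 uM final), then stimulated with LPS (250 ng/mL final) plus ATP (1.25 mM final); secreted IL-1B measured by AlphaLISA after 16 hr, decreased signal indicating inhibition.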
HT1080 IDH1KD tx: HT-1080 IDH1 knockdown cell toxicity (counter line) | HT-1080 IDH1 knockdown viability, ATP luminescence, 48 h | Potency, µM (series often up to 46.1 µM), for inactives: at the top dose activity, negative = toxicity, most hits filed as cytotoxic | 360,000 tested, 2% active | AID 686971;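 also: potency is read from the fitted curve at half-maximal effect; 0% = DMSO wells and -100% = cell-free medium wells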
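In this qHTS, HT-1080 cells depleted of IDH1 are exposed for 48 h at 37 °C to compound titrations. Toxicity is scored from CellTiter-Glo luminescence, with DMSO as full viability and medium alone as none.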
HT1080-NT tox: kills 2HG-producing HT-1080-NT fibrosarcoma cells | Potency, µM (series often up to 46.1 µM), for the others: top-dose activity, negative = less viability, hits mostly cytotoxic | 360,000 tested, 1.6% active | HT-1080-NT fibrosarcoma viability, CellTiter-Glo ATP luminescence, 48 h;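 also: NT is the 2HG producing partner of a matched IDH1 knockdown line; potency is read from the fitted curve at half-maximal effect; 0% = DMSO-treated cells and -100% = media-only wells without cells; nearly all actives have a fitted effect of over 55% in size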
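Compounds were tested in concentration-response format on HT-1080-NT cells for 48 hours at 37 degrees C. Cell viability came from CellTiter-Glo luminescence; curves were classified by r2, response magnitude and activity.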
An asterisk follows results filed as active; [ ] = remark or other dose. Unless noted, calls follow the shape of the dose curve; as a rule, active = well fitted curve in the direction sought with a large enough effect; inconclusive = small, poorly fitted or top-dose-only effect, or another doubt; inactive = no such curve, though single readings can be large; an effect the other way counts as inactive or inconclusive. Unless noted, % is scaled to controls: 0 for no effect and ±100 for the full control effect.

Results for CSc1ncc2[nH]c(C(O)c3ccccc3)nc2n1 (configuration not stated) ?
TDP1 cell CPT: 9.2µM*; DT40 TDP1 no CPT: 10µM*; IL-1B inflam inh: 34; HT1080 IDH1KD tx: -7%; HT1080-NT tox: inconclusive

What do the screens show for `COc1cccc(C(=O)NC2CCCc3c2cnn3-c2cc(C)cc(C)c2)c1` (configuration not stated)?
TDP1 cell CPT: inconclusive; DT40 TDP1 no CPT: inconclusive; IL-1B inflam inh: -58*; HT1080 IDH1KD tx: -20%; HT1080-NT tox: -14%

How did Cc1c(CCC(=O)N2CCC(C(=O)O)(c3ccccc3)CC2)c(=O)oc2cc3oc4c(c3cc12)CCCC4 do in these assays?
TDP1 cell CPT: 1%; DT40 TDP1 no CPT: -13%; IL-1B inflam inh: 15; HT1080 IDH1KD tx: 1%; HT1080-NT tox: 1%

How did Fc1cccc(-c2cc3nc4c(c(N5CCOCC5)n3n2)CCCC4)c1 do in these assays?
TDP1 cell CPT: 18µM*; DT40 TDP1 no CPT: inconclusive; IL-1B inflam inh: -3; HT1080 IDH1KD tx: 10%; HT1080-NT tox: 2%

How did CCc1nc(N[C@H](C(=O)O)C(C)C)c2oc3ccccc3c2n1 do in these assays?
TDP1 cell CPT: -9%; DT40 TDP1 no CPT: inconclusive; IL-1B inflam inh: 28; HT1080 IDH1KD tx: 0%; HT1080-NT tox: 3%

How did CC(C)Oc1ccc2c(=O)c3cc(C(=O)O)ccc3oc2c1 do in these assays?
TDP1 cell CPT: 16%; DT40 TDP1 no CPT: -4%

What do the screens show for `CC(C)(C)c1ccc(OCCCC(=O)Nc2nnc(C3CC3)s2)cc1`?
TDP1 cell CPT: inconclusive; DT40 TDP1 no CPT: 10µM*; IL-1B inflam inh: 22; HT1080 IDH1KD tx: -8%; HT1080-NT tox: -1%

What do the screens show for `COC(=O)CCCC(=O)N1CCC(CO)(CCc2ccccc2)CC1`?
TDP1 cell CPT: 5%; DT40 TDP1 no CPT: 2%; IL-1B inflam inh: -1; HT1080 IDH1KD tx: 6%; HT1080-NT tox: 10%

How did O=[N+]([O-])c1cccnc1C1OCCO1 do in these assays?
TDP1 cell CPT: 18%; DT40 TDP1 no CPT: 2%; IL-1B inflam inh: 6; HT1080 IDH1KD tx: 15%; HT1080-NT tox: 7%

Results for CCN(CC)S(=O)(=O)c1ccc(O)c(C(=O)OCC(=O)NC23CC4CC(CC(C4)C2)C3)c1 ?
TDP1 cell CPT: -3%; DT40 TDP1 no CPT: -22%; IL-1B inflam inh: -6; HT1080 IDH1KD tx: 8%; HT1080-NT tox: 1%

What do the screens show for `O=[N+]([O-])c1ccc([N+](=O)[O-])c(Nc2ccc(N3CCOCC3)cc2)c1`?
TDP1 cell CPT: -29%; DT40 TDP1 no CPT: -26%; IL-1B inflam inh: 7; HT1080 IDH1KD tx: 13%; HT1080-NT tox: 13%

What do the screens show for `Cc1cc(C)n(-c2ccc(C(=O)OCC(=O)c3ccc(Br)s3)cc2)n1`?
TDP1 cell CPT: -19%; DT40 TDP1 no CPT: 0%; IL-1B inflam inh: 6; HT1080 IDH1KD tx: 14%; HT1080-NT tox: 12%

Results for S=C(NCCc1ccccc1)NC1CCCCCC1 ?
TDP1 cell CPT: 18µM*; DT40 TDP1 no CPT: inconclusive; IL-1B inflam inh: 6; HT1080 IDH1KD tx: -24%; HT1080-NT tox: -8%

How did N#C/C(=C\c1ccc(N2CCOCC2)o1)C(=O)NCCc1ccccc1 do in these assays?
TDP1 cell CPT: inconclusive; DT40 TDP1 no CPT: inconclusive; IL-1B inflam inh: -51*; HT1080 IDH1KD tx: -2%; HT1080-NT tox: -16%

What do the screens show for `CN1CCC(N(C)C(=S)NC(=O)c2cc(-c3cccc(Br)c3)nc3ccccc23)CC1`?
TDP1 cell CPT: inconclusive; DT40 TDP1 no CPT: 18µM*; IL-1B inflam inh: 25; HT1080 IDH1KD tx: 4%; HT1080-NT tox: -4%

What do the screens show for `CCCCn1nc(NC(=O)c2cccs2)c2cc3ccccc3nc21`?
TDP1 cell CPT: 21µM*; DT40 TDP1 no CPT: 18µM*; IL-1B inflam inh: -94*; HT1080 IDH1KD tx: inconclusive; HT1080-NT tox: inconclusive

Results for COc1ccc(C(=O)OCC(=O)NC23CC4CC(CC(C4)C2)C3)c(O)c1 ?
TDP1 cell CPT: 23µM*; DT40 TDP1 no CPT: inconclusive; IL-1B inflam inh: 13; HT1080 IDH1KD tx: -14%; HT1080-NT tox: 0%

Results for CC(=O)N1N=C(c2ccccc2)CC1c1ccc(F)cc1 (configuration not stated) ?
TDP1 cell CPT: -28%; DT40 TDP1 no CPT: inconclusive; IL-1B inflam inh: 8; HT1080 IDH1KD tx: 6%; HT1080-NT tox: -3%

What do the screens show for `Cc1ccc(-n2nnnc2Sc2nc([N+](=O)[O-])nn2C)cc1C`?
TDP1 cell CPT: inconclusive; DT40 TDP1 no CPT: inconclusive; IL-1B inflam inh: -77*; HT1080 IDH1KD tx: inconclusive; HT1080-NT tox: -24%

How did CC(=O)c1ccc(NC(=O)CSc2cn(CC(=O)N3CCCCC3)c3ccccc23)cc1 do in these assays?
TDP1 cell CPT: inconclusive; DT40 TDP1 no CPT: 21µM*

How did O=C(NCc1ccco1)c1ccc(C(=O)NCc2ccco2)s1 do in these assays?
TDP1 cell CPT: inconclusive; DT40 TDP1 no CPT: 26µM*; IL-1B inflam inh: -17; HT1080 IDH1KD tx: 20%; HT1080-NT tox: 13%

How did C[C@H](NC(=O)[C@@H]1CSC2c3ccccc3C(=O)N21)C(=O)NCCc1ccc(F)cc1 (some centres not stated) do in these assays?
TDP1 cell CPT: -11%; DT40 TDP1 no CPT: 9%; IL-1B inflam inh: 15; HT1080 IDH1KD tx: 19%; HT1080-NT tox: -2%

What do the screens show for `CC(C)C1CC(CCNCc2ccc(N(C)C)cc2)(c2ccccc2)CCO1` (configuration not stated)?
TDP1 cell CPT: 7.3µM*; DT40 TDP1 no CPT: 7.3µM*; IL-1B inflam inh: -100*; HT1080 IDH1KD tx: inconclusive; HT1080-NT tox: -7%

Results for Cc1ccc(NC(=O)/C(C#N)=C/c2ccc(C)o2)cc1 ?
TDP1 cell CPT: -7%; DT40 TDP1 no CPT: -17%

Results for Cc1ccc(-n2ncc3c2CC(C)(C)CC3NC(=O)c2ccccn2)cc1 (configuration not stated) ?
TDP1 cell CPT: inconclusive; DT40 TDP1 no CPT: inconclusive; IL-1B inflam inh: -81*; HT1080 IDH1KD tx: inconclusive; HT1080-NT tox: inconclusive

Results for O=c1c2ccccc2ncn1Cc1ccccc1 ?
TDP1 cell CPT: 18%; DT40 TDP1 no CPT: 9%; IL-1B inflam inh: 12; HT1080 IDH1KD tx: 3%; HT1080-NT tox: -4%

What do the screens show for `CCCCc1nc2cc(C(=O)N3CCC(OC)CC3)ccc2o1`?
TDP1 cell CPT: -13%; DT40 TDP1 no CPT: 9%; IL-1B inflam inh: -6; HT1080 IDH1KD tx: -2%; HT1080-NT tox: 0%

What do the screens show for `COc1cccc(NC(=O)CSc2nc(=O)n(Cc3ccncc3)c3c2CCCC3)c1`?
TDP1 cell CPT: -21%; DT40 TDP1 no CPT: 0%; IL-1B inflam inh: -10; HT1080 IDH1KD tx: -1%; HT1080-NT tox: 4%

From PubChem BioAssay
